# VDR inhibitor: vitamin D3 receptor (human) inhibition; P11473; VDR-SRC2-3 peptide fluorescence polarization, 2 h; Potency, µM, hits mostly inhibitors; actives 0.93% (n = 400,000)
# Target sequence (P11473 whole entry, looked up): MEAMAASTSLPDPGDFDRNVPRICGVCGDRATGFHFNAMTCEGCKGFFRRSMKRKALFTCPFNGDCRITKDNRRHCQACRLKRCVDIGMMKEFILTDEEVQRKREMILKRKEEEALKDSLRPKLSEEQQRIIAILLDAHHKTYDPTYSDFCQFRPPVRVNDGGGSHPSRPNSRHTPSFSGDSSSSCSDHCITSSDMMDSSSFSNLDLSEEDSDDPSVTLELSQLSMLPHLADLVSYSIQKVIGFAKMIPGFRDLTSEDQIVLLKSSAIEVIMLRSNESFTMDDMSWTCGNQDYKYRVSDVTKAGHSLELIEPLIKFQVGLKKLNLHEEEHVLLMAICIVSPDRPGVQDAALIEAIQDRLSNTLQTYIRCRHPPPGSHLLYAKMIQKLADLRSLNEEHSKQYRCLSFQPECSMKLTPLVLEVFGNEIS
#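 The screen uses fluorescence polarization to detect compounds that interfere with recruitment of the SRC2-3 coactivator peptide to VDR; plates are read after 2 h at room temperature.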
# Tb PFK inh: blocks T. brucei phosphofructokinase; O15648; T. brucei PFK, ADP-Glo luminescence; Potency, µM (doses to about 57.5 µM), actives largely listed as inhibitors; actives 0.17% (n = 330,000); further: nearly all actives have a fitted effect of over 60% in size
#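 1.25 nM PFK with 0.5 mM F6P and 0.1 mM ATP in 0.1 M TEA pH 8.0, 5 mM MgCl2, incubated 45 min at room temperature; ADP measured by ADP-Glo luminescence; compounds titrated up to 57 uM.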
# PLK1 PBD block: blocks phosphopeptide binding to human PLK1 polo-box domain. P53350. Plk1 PBD binding of FITC phosphopeptide, fluorescence polarization. Potency, µM, actives largely listed as inhibitors. actives 2.8% (n = 360,000); further: series mostly up to about 57 µM; nearly all actives have a fitted effect of over 65% in size
# BRCA1 expr act: BRCA1 expression activation | MCF7-BRCA1-FFLuc reporter, luminescence, 48 h; response scale: scaled: vehicle 0%, 10 µM genistein 100% | Potency, µM (top dose mostly 46.1 µM), hits mostly activators | actives 1.1% (n = 380,000) | AID 624202; further: nearly all actives have a fitted effect of over 80% in size
#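 MCF7 cells carrying a BRCA1-firefly luciferase reporter (2000 cells/well, phenol-red free MEM) were attached for 2 h at 37 °C, then given compounds for 48 h. Luminescence was read 15 min after luciferase reagent; activity normalized to genistein (10 microM) and DMSO.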
# Numbers stand for hits; n = inactive; u = inconclusive; x = no result shown; [ ] = another dose, or the depositor's remark. An excerpt weighted towards active compounds, which were near 3.9% of everything screened. The call rests on the fitted dose curve; in most records, active means well fitted curve in the direction sought with a large enough effect; inconclusive means small, poorly fitted or top-dose-only effect, or another doubt; inactive means no such curve, though single readings can be large; an effect the other way counts as inactive or inconclusive.
SMILES,VDR inhibitor,Tb PFK inh,PLK1 PBD block,BRCA1 expr act
CC1=C(C(=O)NC2CCCC(C)C2C)C2(CCCCC2)OC1=O (centres undefined),n,n,23.8µM,n
CCC(CC)c1nnc(NC(=O)CCS(=O)(=O)Cc2ccccc2)s1,n,n,23.8µM,n
CCOCCCNC(=O)CSCc1nc(-c2ccc(SC)cc2)oc1C,n,n,30µM,n
CC12CCC(=O)C=C1CCC1C2CCC2(C)C1CC1C3C(=O)N(Cc4ccccc4)C(=O)C3CC(=O)C12 (centres undefined),n,x,n,n
CC(C)N(Cc1ccccc1)S(=O)(=O)c1ccc(-n2cccn2)cc1,x,x,n,n
Cc1nc2ccc(S(=O)(=O)NC(C(=O)N3CCCC3)C(C)C)cc2s1 (centres undefined),n,n,30µM,n
O=c1cc(NCCc2ccccc2)c2ccccc2o1,n,n,23.8µM,n
O=C(c1cccs1)n1nc(-c2ccccc2)nc1NCc1ccco1,n,n,26.7µM,n
O=C(Oc1ccccc1F)c1nc(SCc2ccc(F)cc2)ncc1Cl,n,x,x,x
CC(=O)c1ccc(NC(=O)CSc2nccn2CCc2ccccc2)cc1,n,n,n,13µM
C=CCn1c(SCC(=O)Nc2cc(Cl)ccc2C(=O)O)nc2sc(C)c(C)c2c1=O,n,n,24µM,n
Cc1ccc(C(=O)CCC(=O)OCc2nnc(-c3ccccc3)o2)cc1,n,n,n,n
CC(C)[C@H](NS(=O)(=O)c1ccc2c(c1)OCCO2)C(=O)OCC(=O)Nc1ccccc1Cl,n,n,n,n
CCCC12CN3CC(C)(CN(C1)C3c1ccco1)C2=O (centres undefined),u,n,19µM,n
O=C(NN=Cc1ccc(N2CCOCC2)s1)c1ccc([N+](=O)[O-])cc1,n,n,n,n
CCCCCOC(=O)CSc1nc2c(c(=O)[nH]c(=O)n2C)n1CCc1ccccc1,u,n,21.2µM,n
COC(=O)C1=C(C)NC(=O)/C1=C\c1ccc2c(c1)OCO2,n,n,n,n
Nc1ncnc2c1ncn2[C@@H]1O[C@H](CNCC(O)CO)[C@@H](O)[C@H]1O (some centres undefined),n,n,n,n
C=COCCNC(=O)Nc1ccc(Cl)c(Cl)c1,n,15.1µM,n,n
Cn1c(SCc2ccccc2)nnc1-c1ccc2c(c1)OCO2,n,n,n,6.31µM
C=CCSc1nn2c(=O)c3ccccc3nc2s1,n,n,n,2.82µM
CCOc1ccc(S(=O)(=O)N2CCOCC2)cc1NC(=O)CCN1C(=O)NC2(CCCC2)C1=O,x,x,n,n
O=C(Nc1ccc(Cl)cc1)OCCn1nnnc1C(c1ccccc1Cl)N1CCOCC1 (centres undefined),u,n,21.2µM,n
CC1CCC(NC(=O)N(CCCl)N=O)CC1 (centres undefined),n,x,n,5.01µM
COCCSc1nc2c(c(=O)[nH]c(=O)n2C)n1CCCc1ccccc1,u,u,21.2µM,n
SMILES,VDR inhibitor,Tb PFK inh,PLK1 PBD block,BRCA1 expr act
COc1ccc(CCNC(=O)Cn2c(-c3ccc(F)cc3)cc(C(C)=O)c2C)cc1OC,n,x,x,x
CC1c2ccccc2CN1CC1=NCCN1 (centres undefined),n,x,x,x
O=[N+]([O-])c1ccc(Cl)c(S(=O)(=O)NC2=NCCC2)c1,n,n,n,n
CCOC(=O)c1cc(C)[nH]c(=S)c1C#N,n,n,26.7µM,n
O=C(c1ccncc1)N1N=C(c2ccc(Br)cc2)CC1c1ccccc1O (centres undefined),n,n,n,n
CN1CCC(=NNC(=O)C(=O)Nc2ccc(F)cc2)CC1,n,n,n,n
CC(C)(C)NC(=O)C(c1ccc(F)cc1)N(CCc1ccccc1)C(=O)c1ccn[nH]1 (centres undefined),n,n,27µM,n
COc1ccccc1C(=O)/C=C/c1ccc(N2CCCCC2)c([N+](=O)[O-])c1,79µM,n,n,n
Oc1ccc(C2=NNC(=NCc3ccc4c(c3)OCO4)SC2)c(O)c1,n,n,n,n
CCOc1ccc(-c2nonc2NC(=O)c2oc3ccc(F)cc3c2C)cc1,n,x,x,x
CC1=C(C)/C(=N\OS(=O)(=O)c2ccccc2)C=CC1=O,35.5µM,n,u,n
O=C(O)c1ccc(CN(Cc2ccccc2)S(=O)(=O)c2ccc(Cl)cc2)cc1,u,n,24µM,n
COc1ccccc1N1CCN(C(=O)C(=O)c2cn(CC(=O)N3CCOCC3)c3ccccc23)CC1,n,n,n,n
O=C(NN1C(=O)/C(=C/C=C/c2ccco2)SC1=S)c1ccncc1,n,u,4.74µM,n
CCOc1ccc(NC(=O)NC(C)c2c(-n3cccc3)sc3c2CCN(CC)C3)cc1 (centres undefined),n,x,x,x
CN(Cc1ccco1)c1ccnc(-c2ccoc2)n1,44.7µM,x,x,x
CC(C)(C)NC(=O)C(c1ccc(O)cc1)N(Cc1ccc2c(c1)OCO2)C(=O)CCl (centres undefined),x,x,n,n
O=C(c1ccco1)N1CCN(Cc2nnnn2CC2CCCO2)CC1 (centres undefined),u,n,12µM,n
O=C(O)c1ccc(NCc2cccs2)cc1,n,n,n,n
CCN(CC)S(=O)(=O)c1ccc2nc(NC(=O)c3ccco3)sc2c1,n,n,n,11.2µM
Cc1ccc(N2C(=O)CS(=O)C(c3ccccc3)C2=O)cc1C (centres undefined),u,u,1.5µM,n
COc1ccc(CNC(=O)c2ccncc2)cc1,n,n,n,n
CCN(CC)C(=O)CSc1nc(C)cc(-c2cccs2)c1C#N,n,u,21µM,n
CC(C)c1ccc(CNc2ncccn2)cc1,n,n,n,11µM
CN1CCN([C@@H](c2ccccc2)c2ccc(Cl)cc2)CC1,n,x,x,x
SMILES,VDR inhibitor,Tb PFK inh,PLK1 PBD block,BRCA1 expr act
CCc1nc2ccc(C(=O)NCCCn3ccnc3)cn2c1N(C)CCC(C)C,x,x,n,n
CC(CN1CCCCC1)OC(=O)c1ccc2c(c1)OCO2 (centres undefined),n,n,n,n
COc1ccc(NC(=O)C2CCCN2C(=O)NCc2ccccc2)cc1 (centres undefined),71µM,n,15µM,n
N#CCc1ccc(Oc2ncccn2)cc1,u,n,17µM,n
O=C(O)C1Nc2c(Cl)cc(Cl)c(Cl)c2C2C=CCC12 (centres undefined),u,x,23.8µM,n
CCn1c(SCC(=O)Nc2cc(C)on2)nc2sc3c(c2c1=O)CCCC3,n,n,n,n
O=C(Nc1ccc2nn(-c3ccccc3)nc2c1)c1cccs1,n,u,n,4.5µM
Nc1ccc(C(=O)N/N=C/c2cn(Cc3ccccc3F)c3ccccc23)cc1,n,n,n,n
COc1ccccc1CNC(=O)COC(=O)c1ccc(C)c(S(=O)(=O)N2CCCCC2)c1,n,n,n,n
COc1ccc(-c2ccn(-c3cccc(F)n3)n2)cc1,n,n,n,3.2µM
CCOC(=O)C(CC)Sc1nc2c(c(=O)[nH]c(=O)n2C)n1C/C=C(/C)Cl (centres undefined),32µM,n,2.7µM,n
C/C(=C\C[Si](C)(C)C)CCC=O,n,x,x,x
CC(C)C[C@@H](CN1CCC[C@@H]1CN1C(=S)NC[C@@H]1Cc1ccc(O)cc1)N1C[C@H](Cc2ccc(O)cc2)N(CCc2ccccc2)C1=S,x,x,n,n
CC(=O)Nc1ccc(SCC(=O)Nc2ccc3c(c2)OCCO3)cc1,u,n,11.9µM,n
O=C(NCCS(=O)(=O)N1CCN(c2ccc(F)cc2)CC1)c1cccc(C(F)(F)F)c1,n,x,x,x
COc1ccc(-c2onc(C)c2C)cc1S(=O)(=O)NCc1ccco1,n,x,x,x
O=C(Nc1c(Cl)cc([N+](=O)[O-])cc1Cl)c1cc(Cl)cc(Cl)c1O,u,x,x,n
O=C1c2ccccc2CN1c1ccccc1,n,n,n,6.3µM
CCCC(=O)N=C1SC2CS(=O)(=O)CC2N1c1ccc(-c2nc3ccc(C)cc3s2)cc1 (centres undefined),n,n,n,15.8µM

# Screening results from PubChem BioAssay.
